Source: PubChem BioAssay
This is a sample that favours compounds with a hit; in the whole collection about 0.92% have one here.
RXFP1 antag: qHTS Assay for Antagonists of the Relaxin Receptor RXFP1. Relaxin receptor 1 (Homo sapiens), Q9HBX9. HEK293-RXFP1, relaxin-stimulated cAMP HTRF, 30 min; active compounds read low. activity change, negative = inhibition, % at 57.5 µM. 350,000 tested, 0.59% active. AID 1259400, 2018;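 active = activity change of -60% or lower, but not beyond a set lower limit; inconclusive = change between -60% and -40%, or beyond the set limit; inactive = change above -40%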; also: % is scaled to controls: 0 for no effect and ±100 for the full control effect
Target sequence (Q9HBX9 whole entry, looked up): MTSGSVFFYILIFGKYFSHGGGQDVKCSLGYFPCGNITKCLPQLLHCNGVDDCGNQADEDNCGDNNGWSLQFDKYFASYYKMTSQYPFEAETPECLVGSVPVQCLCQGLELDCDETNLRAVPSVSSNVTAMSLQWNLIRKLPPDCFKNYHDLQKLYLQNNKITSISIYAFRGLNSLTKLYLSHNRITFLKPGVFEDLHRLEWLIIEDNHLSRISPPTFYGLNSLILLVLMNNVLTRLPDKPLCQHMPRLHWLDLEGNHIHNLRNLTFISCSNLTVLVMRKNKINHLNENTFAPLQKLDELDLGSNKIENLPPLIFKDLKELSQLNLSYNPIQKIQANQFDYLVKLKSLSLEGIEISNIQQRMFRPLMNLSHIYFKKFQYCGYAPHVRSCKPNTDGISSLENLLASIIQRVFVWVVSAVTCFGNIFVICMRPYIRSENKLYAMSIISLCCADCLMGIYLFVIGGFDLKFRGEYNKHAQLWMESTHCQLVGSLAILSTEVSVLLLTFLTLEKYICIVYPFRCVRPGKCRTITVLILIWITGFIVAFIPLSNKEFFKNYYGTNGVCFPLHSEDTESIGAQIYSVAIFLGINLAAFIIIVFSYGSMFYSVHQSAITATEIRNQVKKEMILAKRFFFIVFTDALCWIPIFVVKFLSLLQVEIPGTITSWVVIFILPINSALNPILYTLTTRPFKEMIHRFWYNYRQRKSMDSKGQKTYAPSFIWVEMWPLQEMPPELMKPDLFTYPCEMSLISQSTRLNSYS
miR-21 reporter: qHTS Assay for Modulators of miRNAs and/orActivators of miR-21; HeLa miR-21 FLuc reporter, luciferase, 48 h; Potency, µM (series often up to 38.3 µM), for inactives: top-dose activity change, positive = activation, usual class: activators; 340,000 tested, under 10 active; AID 2288, 2010;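 also: % of control where 0% means no effect; miR-21 action dims this reporter so a rising signal means less miR-21 action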
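HeLa miR-21-FLuc reporter line, endogenous miR-21; 2000 cells/well in DMEM/10% FBS; compound titration up to ~40uM final, 48 h, 37 degree Celsius; luciferase detection reagent, 15 min lysis, CCD luminescence.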
RXFP1 agonist: qHTS Assay for Agonists of the Relaxin Receptor RXFP1. HEK293T-RXFP1 cAMP TR-FRET, 30 min; response scale: percent of porcine relaxin response, buffer zero. Potency, µM (doses to about 57.5 µM), for the others: top-dose activation, actives largely listed as activators. Relaxin receptor 1 (Homo sapiens), Q9HBX9. AID 2676, 2010. 370,000 tested, 0.3% active; also: potency is read from the fitted curve at half-maximal effect; % is scaled to controls: 0 for no effect and ±100 for the full control effect; nearly all actives have a fitted effect of over 60% in size
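HEK293T cells stably expressing RXFP1 were pretreated with the PDE4 inhibitor Ro 20174, exposed to compounds for 30 min at 37C, lysed, and cAMP was read by TR-FRET. Data normalized to buffer (basal) and 29 nM porcine relaxin (100%).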
GALK inh: qHTS Assay for Inhibitors of Human Galactokinase (GALK). P51570. Purified GALK, Kinase-Glo residual ATP luminescence. Potency, µM (series often up to 57.5 µM), inactives show at the top dose activity change, negative = inhibition, actives largely listed as inhibitors. 270,000 tested, 0.007% active. AID 1868, 2009; also: potency is read from the fitted curve at half-maximal effect; % is scaled to controls: 0 for no effect and ±100 for the full control effect
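Quantitative HTS: GALK 5 nM, ATP 35 uM, galactose 100 uM, 1 h room temperature, then luciferase-based ATP detection.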
KinaseGlo FLuc: Counterscreen for Luciferase (Kinase-Glo TM) Inhibition; Kinase-Glo luciferase, ATP luminescence, 8 min; Potency, µM (series often up to 38.3 µM), for the others: at the top dose activity change, negative = inhibition, actives largely listed as inhibitors; 200,000 tested, 0.28% active; also: potency is read from the fitted curve at half-maximal effect; % is scaled to controls: 0 for no effect and ±100 for the full control effect; nearly all actives have a fitted effect of over 60% in size
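Compounds were added to a substrate mix at pH 7.2 (50 mM imidazole, 10 uM ATP, within the enzyme's linear range), followed by Kinase-Glo detection reagent; luminescence was measured after 8 minutes at ambient temperature.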
PKM2 act: qHTS Assay for Activators of Human Muscle isoform 2 Pyruvate Kinase; purified PKM2, Kinase-Glo ATP luminescence, activation; response scale: 0% is enzyme alone, no compound; 260,000 tested, 0.34% active; Pyruvate kinase PKM (Homo sapiens), P14618; Potency, µM (top dose mostly 57.5 µM), for the others: top-dose activation, hits mostly activators; AID 1631, 2009; also: potency is read from the fitted curve at half-maximal effect; % is scaled to controls: 0 for no effect and ±100 for the full control effect; nearly all actives have a fitted effect of over 55% in size
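Purified hPK-M2 (>95%) run at intermediate activity with 0.1 mM ADP and 0.5 mM PEP in 50 mM imidazole pH 7.2, KCl, MgCl2; 1 h room temperature. ATP formed read by Kinase-Glo luminescence; normalized to uninhibited and no-enzyme controls.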
* hit, by the source's call; [ ] = remark or other dose. Unless noted, calls follow the shape of the dose curve; as a rule, active = well fitted curve in the direction sought with a large enough effect; inconclusive = small, poorly fitted or top-dose-only effect, or another doubt; inactive = no such curve, though single readings can be large; an effect the other way counts as inactive or inconclusive.

For Cc1ccc(-c2nn(-c3cccc(F)c3)cc2CN2CCN(c3ccccn3)CC2)o1 the results were RXFP1 antag -13, miR-21 reporter 16%, RXFP1 agonist 3%, GALK inh -2%, KinaseGlo FLuc 0% and PKM2 act 16µM*.
CC1CCC(C(C)C)C(OC(=O)Cn2c(-c3ccccc3)[n+](C)c3ccccc32)C1 (stereo not drawn) was read as RXFP1 antag -71*, miR-21 reporter inconclusive, RXFP1 agonist 0%, GALK inh -1%, KinaseGlo FLuc 3% and PKM2 act 0%.
For O=C1c2ccccc2C(=O)c2c(O)ccc(O)c21 the results were KinaseGlo FLuc 1%.
`O=C(Nc1ccc(NC(=O)c2ccco2)nc1)c1ccccn1` gave RXFP1 antag -4, miR-21 reporter -2%, RXFP1 agonist 1%, GALK inh 3%, KinaseGlo FLuc 10µM* and PKM2 act -37%.
COc1ccc(/C=N/Nc2nc(-c3ccc(C)cc3)c(NC(C)=O)s2)cc1OC was read as RXFP1 antag -12, miR-21 reporter 4%, RXFP1 agonist -1%, GALK inh 3% and PKM2 act 10µM*.
For C(=N\Nc1nc(Nc2ccccc2)nc(Nc2ccccc2)n1)/c1cccnc1 the results were RXFP1 antag -4, miR-21 reporter -5%, RXFP1 agonist 0%, GALK inh 7%, KinaseGlo FLuc -3% and PKM2 act -10%.
Screening COc1ccc(S(=O)(=O)NCCCn2ccnc2)cc1C(C)(C)C returned RXFP1 antag -29, miR-21 reporter -4%, RXFP1 agonist 0%, GALK inh -1% and PKM2 act 1%.
`CCc1ccc(C2=NN(S(C)(=O)=O)C(c3cccs3)C2)cc1` (stereo not drawn) gave RXFP1 antag -3, miR-21 reporter -50%, RXFP1 agonist 0%, GALK inh -1%, KinaseGlo FLuc 13µM* and PKM2 act -28%.
Screening CCCCCCCCCCCCCCC(O)C[N+](C)(CCO)CCO (stereo not drawn) returned RXFP1 antag -61*.
`O=C1Nc2ccccc2C1(c1ccc(O)cc1)c1ccc(O)cc1` gave RXFP1 antag -29.
For CC(Sc1nnc2ccc3ccccc3n12)C(=O)Nc1ccc(Cl)cc1 (stereo not drawn) the results were RXFP1 antag 6, miR-21 reporter -2% and RXFP1 agonist 12%.
N/C(=N\OC(=O)c1ccccc1)c1ccccn1 was read as RXFP1 antag -4, miR-21 reporter 12%, RXFP1 agonist 0%, GALK inh 28%, KinaseGlo FLuc 1.4µM* and PKM2 act -76%.
`Cc1ccc(C(=O)N(CCCN(C)C)c2nc3ccc(Cl)cc3s2)cc1C` gave RXFP1 antag -100*, miR-21 reporter 7%, RXFP1 agonist 0%, GALK inh -1%, KinaseGlo FLuc -3% and PKM2 act -11%.
`O=c1[nH]nc(CNc2cccc(C(F)(F)F)c2)c2ccccc12` gave RXFP1 antag -2, miR-21 reporter 7%, RXFP1 agonist -1%, GALK inh 7%, KinaseGlo FLuc -2% and PKM2 act 2%.
`C/C(=N\NC(=O)c1ccccc1O)c1cccs1` gave RXFP1 antag -3, miR-21 reporter -2%, RXFP1 agonist 1%, GALK inh 12%, KinaseGlo FLuc 11µM* and PKM2 act -43%.
CCc1ccc(C(=O)NC2=NC(c3ccccc3F)CC(=O)N2)cc1 (stereo not drawn) was read as RXFP1 antag -20, miR-21 reporter -2% and RXFP1 agonist 7%.
`COc1ccccc1CNC(=O)Cc1csc2nc(-c3ccc(Cl)cc3)cn12` gave RXFP1 antag -20, miR-21 reporter -3% and RXFP1 agonist 0%.
Cc1ccc2cc(CN(Cc3ccco3)C(=O)c3ccco3)c3nnnn3c2c1 was read as RXFP1 antag 3, miR-21 reporter 9%, RXFP1 agonist 5%, GALK inh 2% and PKM2 act 16µM*.
Screening Cc1ccc(C(=O)NCC2CCCN2S(=O)(=O)c2cccs2)cc1C (stereo not drawn) returned RXFP1 antag -1 and RXFP1 agonist 0%.
Screening O=S(=O)(NC[C@@H]1CCC[C@H](CNS(=O)(=O)c2c(F)cccc2F)C1)c1ccc2c(c1)OCCO2 returned RXFP1 agonist 3%.
For O=C(Nc1ccc(Nc2ccccc2)cc1)c1ccco1 the results were RXFP1 antag -81*, miR-21 reporter -45%, RXFP1 agonist -2%, GALK inh -3%, KinaseGlo FLuc 0% and PKM2 act 5%.
Screening O=[N+]([O-])c1cc(Cc2ccccc2)cc(C=Nc2ccc(N3CCOCC3)cc2)c1O returned RXFP1 antag -75*, miR-21 reporter -4%, RXFP1 agonist -1%, GALK inh -1%, KinaseGlo FLuc -2% and PKM2 act -17%.
CCOC(=O)/C(C)=N/NC(C)=O was read as KinaseGlo FLuc -1%.
O=C(CC1C(=O)N(c2ccccc2)C(=S)N1c1ccccc1)c1ccccc1 (stereo not drawn) was read as RXFP1 antag -1, miR-21 reporter 0%, RXFP1 agonist 0%, GALK inh -2%, KinaseGlo FLuc 5% and PKM2 act 6%.
`O=C(Nc1nnc(C2=COCCO2)o1)c1ccc(Cl)cc1` gave RXFP1 antag -4, miR-21 reporter -14%, RXFP1 agonist 0%, GALK inh 0%, KinaseGlo FLuc 2% and PKM2 act -1%.
COc1cc(C(=O)N/N=C/c2ccc(OC(=O)c3ccccc3Cl)cc2)ccc1O was read as RXFP1 antag -91*, miR-21 reporter -9%, RXFP1 agonist 0%, GALK inh 2% and PKM2 act -4%.
Screening CCN(CC)CCOc1ccc(C(O)(Cc2ccc(Cl)cc2)c2ccc(C)cc2)cc1 (stereo not drawn) returned RXFP1 antag -91*.
Screening CCCc1ccc(-c2cc(C(=O)NN3CCOCC3)c3ccccc3n2)cc1 returned RXFP1 antag 0, miR-21 reporter -35%, RXFP1 agonist 0%, GALK inh 1%, KinaseGlo FLuc -6% and PKM2 act -1%.
